Laboratory results reported in PubChem BioAssay (NCI).
“And” between values parts separate entries of the source, which are not always exact repeats. Identical values can stand only once. Compounds without any hit were thinned out: in the full panel of roughly 79,000, 15% have a hit. The source made the active and inactive calls. Cut-off read from the data, not from the text of the source: active = growth inhibition above about 70%; inactive = the rest.

Tests used:
[1] = NCI Yeast Anticancer Drug Screen. Data for the rad50 strain (AID 155);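 note: 0% = growth of vehicle-only cultures of the same strain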; conditions: S. cerevisiae rad50 strain growth inhibition, hits give high values; at 50.0 µM unless noted
How it was run: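 DNA repair mutant yeast, compound exposure, growth read-out; inhibition is taken relative to vehicle.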

[2] = NCI Yeast Anticancer Drug Screen. Data for the mec2-1 strain (AID 157); conditions: S. cerevisiae mec2-1 strain, hits give high values; at 50.0 µM unless noted
How it was run: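 Test agents were screened against the mec2-1 yeast strain, with defined DNA repair or cell cycle alteration. Growth was scored as inhibition against vehicle-only controls.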

[3] = NCI Yeast Anticancer Drug Screen. Data for the sgs1 mgt1 strain (AID 161);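 note: 0% = growth of cultures given vehicle only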; conditions: S. cerevisiae sgs1 mgt1 strain, hits give high values; at 50.0 µM unless noted
How it was run: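 Read-out: growth inhibition vs vehicle controls. Cells: mutant yeast strain deficient in DNA damage repair.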

[4] = NCI Yeast Anticancer Drug Screen. Data for the cln2 rad14 strain (AID 165);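 note: 0% = growth equal to vehicle treated cultures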; conditions: S. cerevisiae cln2 rad14 strain, hits give high values; at 50.0 µM unless noted
How it was run: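 Growth of compound-exposed yeast (cln2 rad14 genotype) measured and expressed as inhibition relative to vehicle.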

[5] = NCI Yeast Anticancer Drug Screen. Data for the bub3 strain (AID 167); conditions: S. cerevisiae bub3 mutant strain, hits give high values; at 50.0 µM unless noted
How it was run: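 In this screen, a yeast mutant lacking normal mitotic checkpoint function is challenged with compound. Relative growth versus vehicle gives the inhibition value.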

[6] = NCI Yeast Anticancer Drug Screen. Data for the mlh1 rad18 strain (AID 175); conditions: S. cerevisiae mlh1 rad18 strain growth inhibition, hits give high values; at 50.0 µM unless noted
How it was run: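 In this whole-cell yeast screen, a strain with altered DNA damage repair is challenged with compound, and its growth is measured against matched vehicle-treated controls.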

Measured: growth inhibition

Cc1ccc(-c2c3ccccc3cc3ccccc23)c(C)c1
inactive: [1] 24.9% | [2] -11.1% | [3] -1.5% | [4] -2.8% | [5] 5.25% | [6] 11.8%

CCCN=C(N)C(C)=O
inactive: [1] 5.85% | [2] -4.9% | [3] -11.1% | [4] 4.85% | [5] 15.2% | [6] 2.1%

C=C1C2CCC(C2)C1(C)CC/C=C(/C)CO (stereo not given) (tested in a mixture with another compound)
inactive: [1] 34.4% and 47.7% | [2] 9.65% and 7.15% | [3] 33.2% and 41.6% | [4] 20.2% and 7.3% | [5] 35.5% and 19.8% | [6] 16.4% and 26.4%

O=C1NN(C(=O)c2ccccc2)C(c2ccccc2[N+](=O)[O-])c2c1c1ccccc1n2C(=O)c1ccccc1 (stereo not given)
inactive: [1] 28.9% | [2] 5.65% | [3] 5.2% | [4] -23.4% | [5] -4.05% | [6] 14.9%

CC(=O)OCC1OC(n2c3c(c(-c4cccc5ccccc45)c(C#N)c2=S)CCCC3)C(OC(C)=O)C(OC(C)=O)C1OC(C)=O (stereo not given)
inactive: [1] -1.25% | [2] -5.3% | [3] 14% | [4] 6.15% | [5] -5.8% | [6] 12.7%

C=C1CC[C@@H](C)[C@](C)(CCc2ccoc2)C/C=C\C=C/1C(=O)O
inactive: [1] 23.7% | [2] 30.8% | [3] 18.6% | [4] 48.1% | [5] 25.6% | [6] 61.6%

CC(O)C(O)CC(/C=N/NC(=O)c1ccccc1)=N/NC(=O)c1ccccc1 (stereo not given)
inactive: [1] 3.55% | [2] 4.25% | [3] -14.6% | [4] -7.55% | [5] -0.75% | [6] 2.8%

CC(=O)c1ccc(NC(=O)C(=O)C(C(=O)c2ccc(Cl)c(Cl)c2)C2OC(=O)c3ccccc32)cc1 (stereo not given)
inactive: [1] 44.6% | [2] 38.8% | [3] 13.7% | [4] 54.1% | [5] 60.3% | [6] 49.3%

O=c1c2ccc(Cl)cc2nc2nc(-c3ccccc3)c3cc(Cl)ccc3n12
inactive: [1] 57.6% | [2] 31.2% | [3] 37.4% | [4] 22.9% | [5] 6.3% | [6] 46.5%

CCCCCCCCSC(=N)N
inactive: [1] 23.9% | [2] -14.1% | [3] 1.95% | [4] 18.1% | [5] 36.1% | [6] 10.7%

CCN(CC)CCN(CC)C(=S)Nc1ccccc1
inactive: [1] 1.75% | [2] 21.2% | [3] 23.2% | [4] -4.65% | [5] 2% | [6] 12.2%

O=c1oc(-c2ccccc2)nc2c1sc1nc(-c3ccccc3)oc(=O)c12
active: [4] 79.8%
inactive: [1] 47.9% | [2] 30.7% | [3] 43.3% | [5] 24.6% | [6] 49.4%

O=C(Nc1cc(Cl)c(Cl)cc1Cl)C(=O)C(C(=O)c1ccc(Cl)c(Cl)c1)C1OC(=O)c2ccccc21 (stereo not given)
inactive: [1] 19.4% | [2] 8.55% | [3] 0.55% | [4] 27% | [5] 4.05% | [6] 22.6%

C[C@H](C(=O)O)C(=O)NC(=O)N(Cc1ccccc1)N=O
inactive: [1] -24% | [2] -24.6% | [3] -26.8% | [4] 14.3% | [5] -1.25% | [6] -8.3%

CCCCCCNC(=O)CCN(C(=O)O)S(=O)(=O)c1ccc(NC(=O)c2ccccc2)cc1
inactive: [1] 11.7% | [2] -3.45% | [3] 8.6% | [4] 17.7% | [5] 7.4% | [6] -1.45%

C(=C/c1ccccc1)/c1ccccc1
inactive: [1] -6.45% | [2] -16.1% | [3] -25.6% | [4] 8.85% | [5] -2.65% | [6] -2.15%

COc1ccc(/C=N/NS(=O)(=O)c2ccc(NC(C)=O)cc2)cc1
inactive: [1] -15.2% | [2] -30.1% | [3] 16.4% | [4] 22.8% | [5] -21.8% | [6] -9.15%

CCCCC/C(=N\c1nc[nH]c1C(N)=O)OCC
inactive: [1] -29.9% | [2] -12.9% | [3] -37.9% | [4] -7.1% | [5] -27.8% | [6] -25.6%

CC1CCC2(C(=O)O)CCC3(C)C(=CCC4C5(C)CCC(O)C(C)(C)C5CCC43C)C2C1C (stereo not given)
inactive: [1] 12.8% and 11.4% | [2] 11.3% and 0.15% | [3] 12.3% and -9.2% | [4] 0.45% and 16.4% | [5] 5.8% and -7.4% | [6] 14.4% and 0.85%

COc1ccc(Br)cc1C1OC(=O)c2c(OC)c(OC)cc([N+](=O)[O-])c21 (stereo not given)
inactive: [1] 33.9% | [2] 5.25% | [3] 20.5% | [4] 8.2% | [5] 2.3% | [6] 18.2%

O=S(=O)(NCCN1CCNC1=S)c1ccc(Cl)c(Cl)c1
inactive: [1] -55.5% | [2] -12.7% | [3] -3.25% | [4] -16.7% | [5] -6.2% | [6] -6.6%

COc1ccccc1NC(=O)C(/C=N/C(=S)NNC(C)=O)=C(/C)O
inactive: [1] 0.7% | [2] -16.2% | [3] -27% | [4] -5.9% | [5] -12.6% | [6] 2.45%

CCN(CC)OC(=O)/C=C/c1ccccc1
inactive: [1] 2.05% | [2] 5.5% | [3] -10.3% | [4] 20.2% | [5] -3.3% | [6] -4.45%

CC(=O)Nc1ccc(S(=O)(=O)NC(C)=O)cc1
inactive: [1] -5.8% | [2] -8.75% | [3] -2.7% | [4] -20.4% | [5] 6.7% | [6] 12.6%

C=CCOC(=O)COc1ccc(Cl)cc1
inactive: [1] -0.95% | [2] -8.1% | [3] -12.3% | [4] -2.15% | [5] -7.75% | [6] 0.55%

O=C(O)c1ccc(Nc2c3ccccc3nc3ccccc23)cc1
inactive: [1] 49% | [2] 11.6% | [3] 37.3% | [4] 17.2% | [5] 26.8% | [6] 24.6%

COc1ccc(C2S/C(=C\c3ccc(OC)cc3OC)C(=O)N2NC(=O)Cc2ccccc2)cc1 (stereo not given)
inactive: [1] -4.3% | [2] -50.6% | [3] 2.4% | [4] -59.6% | [5] -14.1% | [6] 5.05%

Cc1ccc(/C=C2\NC(=S)NC2=O)cc1
inactive: [1] -0.15% | [2] -18.9% | [3] -1.9% | [4] -21.4% | [5] -23.4% | [6] -41.4%

CC1CCC2C(C)C(=O)OC2C2(C)C(=O)C=CC12 (stereo not given)
inactive: [1] 11.9% | [2] -12.3% | [3] 13.7% | [4] 22.6% | [5] 2.7% | [6] -27.4%

N=C(N)SCCc1cn2ccccc2n1
inactive: [1] -5.45% | [2] -45.9% | [3] -17.1% | [4] 3.65% | [5] -15.8% | [6] 1.05%

CC(=O)Nc1ccc2ccccc2c1[N+](=O)[O-]
inactive: [1] -11.1% | [2] -14.4% | [3] -17.4% | [4] -64.5% | [5] -35.8% | [6] 15.7%

O=c1[nH]c(Br)nc2c(N3CCCCC3)c[nH]c12
inactive: [1] 12.7% | [2] -0.45% | [3] -7.2% | [4] 4.35% | [5] -3.05% | [6] 11.6%

O=[N+]([O-])c1cc(COc2ccc(Cl)c(Cl)c2)ccc1Cl
inactive: [1] 1.8% | [2] 30.3% | [3] 38.5% | [4] -0.95% | [5] 46.4% | [6] 35.8%

O=C(c1ccccc1)C(c1ccccc1)C(Cl)c1ccccc1 (stereo not given)
inactive: [1] 21.4% | [2] 30.8% | [3] 31.4% | [4] 3% | [5] -3.2% | [6] 19%

CCOC(=O)CC/C=N/Nc1ccc([N+](=O)[O-])cc1[N+](=O)[O-]
inactive: [1] 20.6% | [2] -14% | [3] 6.7% | [4] -45.5% | [5] 6.55% | [6] 0%

COc1cccc(C(c2ccccc2)C(CC(=O)O)CC(=O)O)c1 (stereo not given)
inactive: [1] 8.8% | [2] 8.6% | [3] -12.8% | [4] 4% | [5] -2.1% | [6] -16.5%

C=C1CC[C@](C)(O)[C@@]2(C)CC[C@H]3C(=C(C)C)C(=O)C[C@]3(C)C[C@H]12
inactive: [1] 12.1% | [2] 5.45% | [3] 10.2% | [4] 18.5% | [5] 1.7% | [6] 23.8%

C=C1C2CCC3(CCC4C5(C)CCCC4(C=[N+](CCO)C5)C3C2)C1O (stereo not given)
inactive: [1] -20.7% | [2] -22.5% | [3] -27.9% | [4] 14.1% | [5] -17.6% | [6] -28.6%

CCCCCOC(=O)c1ccc(C(C)C)cc1
inactive: [1] 10.2% | [2] -6.2% | [3] 5.15% | [4] 8.5% | [5] 0.6% | [6] 5.1%

O=C1c2ccccc2NC(O)c2cccn21 (stereo not given)
inactive: [1] 0.3% | [2] 0.2% | [3] -3.75% | [4] -25.9% | [5] 11.4% | [6] -5.45%
